# Measurements taken from PubChem BioAssay (NCATS).
# Experiment: qHTS profiling of the MIPE4 collection as inhibitors of Plasmodium falciparum (DD2) proliferation (Rep 2) (AID 743346)
# Settings: P. falciparum Dd2 in erythrocytes, SYBR Green DNA, 72 h; at 28.5 µM unless noted
# Excerpt: Plasmodium falciparum is a virulent malarial parasite that kills 1-2 million people worldwide each year. Transmitted by mosquitoes, the sporozoite form of the parasite enters the blood stream to infect hepatocytes, where they become merozoites that infect red blood cells (erythrocytes). Within erythrocytes, merozoites begin a […] cycle of growth and division, after which the parasite is released to infect new red blood cells. Gametocytes, which form within erythrocytes as well, circulate in the bloodstream and are ingested by the mosquito, thereby completing the life cycle. To profile malarial isolates for differential chemical responses and to identify inhibitors of malarial growth, an assay that measures P. falciparum growth and replication within erythrocytes was employed. This assay uses a DNA binding fluorescent dye (SYBR Green) to detect parasite DNA following cell lysis. Because mature erythrocytes lack DNA, only Plasmodium-derived DNA is detected.
# The SYBR Green viability assay was adapted from a method described previously (Plouffe et al., 2008). For screening 3 ul culture medium was dispensed into 1536 well black clear bottom plates (Aurora Biotechnologies) using a Multidrop Combi (Thermo Fisher Scientific Inc.), 23 nL compounds in DMSO were added by a pin tool (Kalypsys), and 5 ul of erythrocytes infected with P. falciparum (0.3% parasitemia, 2.5% hematocrit final concentration) were added. The plates were incubated at 37 C in a humidified incubator in 5% CO2 for 72 h, and 2 ul lysis buffer (20 mM Tris HCl, 10 mM EDTA, 0.16% saponin, 1.6% triton X, 10X SYBR Green I supplied as 10,000X […] by Invitrogen) was added to each well. The plates were mixed for 25 sec with gentle shaking and incubated overnight at room temperature in the dark. The following morning, fluorescence intensity at 485(14) nm excitation and 535(25) nm emission wavelengths was measured on an EnVision (Perkin Elmer) plate reader. Plate reads were normalized relative to the control inhibitor (0.29 uM artemisinin) and vehicle (DMSO) wells present on each plate and then corrected by an algorithm using vehicle-only control plates at the beginning and end of the compound plate stack.
row,Compound,"parasite growth, % of control (lower = inhibition)"
1,COc1ccc2nc3cc(Cl)ccc3c(Nc3cc(CN4CCCC4)c(O)c(CN4CCCC4)c3)c2n1,7.91%
2,Cc1cccc2c1CC[C@H](CN1CCC(c3c(Cl)cccc3Cl)CC1)C[C@@H]2O,25%
3,CC(C)C[C@@H](C(=O)N[C@H](C(=O)OC1CCCC1)c1ccccc1)[C@H](O)C(=O)NO,29%
4,COc1c(C)cnc(Cn2cnc3c(Cl)nc(N)nc32)c1C,31.8%
5,Cc1ccc(S(=O)(=O)OCC(=O)Nc2ccc(C(=O)O)c(O)c2)cc1,124%
6,CN(C)CCOc1ccc(C(=C(CCCl)c2ccccc2)c2ccccc2)cc1,19.5%
7,Cc1ccc(NC(=O)c2ccc(CN3CCN(C)CC3)cc2)cc1Nc1nc(-c2cccnc2)cs1,12.5%
8,CCCCc1ccc(NS(=O)(=O)c2ccc(C)c(C(=O)N3CCN(c4cccc(C)c4C)CC3)c2)cc1,59.2%
9,OC[C@H]1O[C@@H](OCCc2ccc(O)cc2)[C@H](O)[C@@H](O)[C@H]1O,131%
10,O=C(O)c1nc(=O)[nH]c(=O)[nH]1,93.6% [at 9.64 µM]
11,CC1=C[C@@H]2[C@@H]([C@@H](O)C[C@@]3(C)[C@H]2C[C@@H](C)[C@]3(O)C(=O)CO)[C@@]2(C)Cc3cnn(-c4ccccc4)c3C=C12,46.9%
12,C#C[C@]1(O)CC[C@H]2[C@H]3CCc4cc(OC)ccc4[C@H]3CC[C@@]21C,90.2%
13,OCCn1cc(-c2ccc3c(c2)CCC3=NO)c(-c2ccncc2)n1,74.7%
14,CNc1nc(Nc2ccc(C(=O)N3CCOCC3)cc2OC)ncc1Cl,56.9%
15,NC[C@H]1O[C@H](O[C@@H]2[C@@H](O)[C@@H](O[C@H]3O[C@H](CO)[C@@H](O)[C@H](N)[C@@H]3O)[C@H](N)C[C@@H]2N)[C@H](O)[C@@H](O)[C@H]1O,80.6%
16,CCc1cccc(CC)c1NC(=O)N1Cc2[nH]nc(NC(=O)c3ccc(N4CCN(C)CC4)cc3)c2C1,21.6%
17,CN1N=C(N)c2cn([C@@H]3O[C@H](COP(=O)(O)O)[C@@H](O)[C@@H]3O)c3ncnc1c23,67.6%
18,OC1CCC(Nc2ncc3nc(Nc4c(F)cc(F)cc4F)n([C@@H]4CCOC4)c3n2)CC1 (stereo not given in full),59.6%
19,CCOC(=O)[C@H](CCc1ccccc1)N[C@@H](C)C(=O)N1CCCC1C(=O)O (stereo not given in full),75.7%
20,O=C(Nc1ncc(SCCN2CCCC2)s1)[C@]1(c2ccc(S(=O)(=O)C3CC3)cc2)C[C@@H]1C1CCCCC1,20.2%

row,Compound,"parasite growth, % of control (lower = inhibition)"
1,Cc1cc(C(C)Nc2ccccc2)c2nc(N3CCOCC3)cc(=O)n2c1 (stereo not given),31.1%
2,CCC(C)SSc1ncc[nH]1 (stereo not given),89.6%
3,CN(C)CC[C@H](CSc1ccccc1)Nc1ccc(S(=O)(=O)NC(=O)c2ccc(N3CCN(Cc4ccccc4-c4ccc(Cl)cc4)CC3)cc2)cc1[N+](=O)[O-],31.1%
4,CCCCC[C@H](O)C=C[C@H]1[C@H](O)CC(=O)[C@H]1CC=CCCCC(=O)O,56.3%
5,CC(=O)N1CCN(c2ccc(OCc3nn(C)c(C)c3-c3cccc4c(CCCOc5cc(C)c(Cl)c(C)c5)c(C(=O)O)n(Cc5cccnc5)c34)cc2)CC1,13.7%
6,Cc1ccccc1-n1c(Cn2nc(-c3cccc(O)c3)c3c(N)ncnc32)nc2cccc(C)c2c1=O,15%
7,CC[C@H](C)n1cc(C)c2c(C(=O)NCc3c(C)cc(C)[nH]c3=O)cc(-c3ccc(N4CCNCC4)nc3)cc21,8.77%
8,COc1nccc(-c2c(-c3ccc(F)cc3)ncn2C2CCNCC2)n1,41%
9,COc1cc(N2CCN(C)CC2)ccc1Nc1nc(N)c(C(=O)c2c(Cl)cccc2Cl)s1,14.6%
10,CCOC(=O)c1c(CSc2ccccc2)n(C)c2cc(Br)c(O)c(CN(C)C)c12,12.1%
11,O=[N+]([O-])c1ccc(Nc2ccccc2-c2ccccc2)c2nonc12,46.7%
12,N=C1SC(=Cc2ccc(-c3ccc4c(c3)C(=O)NC4=O)o2)C(=O)N1c1ccc(Br)cc1,30.9%
13,O=C(Nc1cccc(Cl)c1)Nc1ncc(CCNc2ncnc3ccsc23)s1,39%
14,Cc1ccc2c(c1)c1c(n2CCc2ccc(C)nc2)CCN(C)C1,49.2%
15,CC1CNc2c(cccc2S(=O)(=O)N[C@@H](CCCN=C(N)N)C(=O)N2CC[C@@H](C)C[C@@H]2C(=O)O)C1 (stereo not given in full),101%
16,CCNC(=O)[C@H]1O[C@@H](n2cnc3c(N)nc(NCCc4ccc(CCC(=O)O)cc4)nc32)[C@H](O)[C@H]1O,116%
17,CNC(=O)c1ccc2c(C(=Nc3cccc(CN(C)C)c3)c3ccccc3)c(O)[nH]c2c1,15.2%
18,CN1CCN2c3ncccc3Cc3ccccc3C2C1 (stereo not given),50.4%
19,C[C@@H]1[C@H](O)[C@@H](C)C=CC=CC=CC=CC=CC=CC=C[C@H](O[C@@H]2O[C@H](C)[C@H](O)[C@H](N)[C@@H]2O)C[C@@H]2O[C@](O)(C[C@@H](O)C[C@@H](O)[C@H](O)CC[C@@H](O)C[C@@H](O)CC(=O)O[C@H]1C)C[C@H](O)[C@@H]2C(=O)O,7.41%
20,NCC1CCC(C(=O)O)CC1 (stereo not given),104%
